The nature of test [1]: inhibitors of TNFa-induced NFkB p65 translocation, primary screen, imaging, HUVEC, MLSMR starter and 10KST1 sets (AID 438).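 Also: compound added about 3h40 before a 20 min TNFalpha stimulation.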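 As to inhibition: signal is the nuclear over cytoplasmic p65 intensity ratio per well.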 The note with it: HUVEC TNFa-induced p65 nuclear translocation; cell count: measured here: nuclei count (cytotoxicity indicator), at 2.08 µM; inhibition: at 2 µM, stronger effect = higher value, 0% TNFa-plus-vehicle, 100% no-TNFa wells.
The nature of test [2]: reduction of polyQ htt aggregates in cells – imaging, exon1htt(103Q)mCFP cells, high-content imaging, primary screen (AID 483;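 active = visual image review flags a hit and inhibition of aggregation exceeds 20%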;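 also: compound exposure lasted 3 days before fixation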;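 as to nuclei count: percent of the per-plate median nuclei count of sample wells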). Particulars: exon1htt(103Q)mCFP cell line, aggregate imaging, at 2 µM; inhibition of aggregation: stronger effect = higher value; nuclei count: measured here: cell count, toxicity.
Test [3] can be described thus: endothelial E-selectin expression blockers – imaging, HUVEC, immunofluorescence, MLSMR starter and 10KST1 sets, primary screen (AID 487;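 active = visually confirmed hit in the image check and inhibition above 20%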;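 as to inhibition: signal is fraction of cell area covered by stained E-selectin grains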;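 as to nuclei count: 100% = median nuclei count of all wells on the same plate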). The note with it: HUVEC TNFalpha-induced E-selectin immunofluorescence imaging, at 2 µM; inhibition: stronger effect = higher value; nuclei count: measured here: cell number, toxicity.
The target of test [4] is Voltage-gated potassium channel subunit beta-2 (Rattus norvegicus) (UniProt P62483). The test can be described thus: inhibitors of rat Kvbeta2 reductase activity – biochemical, NADPH fluorescence, primary screen (AID 622;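 active = fluorescence slope higher than the sample average by over 3 SD, cut at about -0.22 in these data, passing the limit was not always enough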;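 also: slope of raw intensity against log time taken from 70 to 1610 s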). Particulars: recombinant KvBeta, 4-cyanobenzaldehyde reduction, at 10 µM, stronger effect = higher value.
Test [5] has the same target. In words: enhancers of rat Kvbeta2 NADPH turnover – biochemical, NADPH fluorescence, primary screen (AID 623;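 active = NADPH fluorescence slope more negative than the mean of all samples by about 3 SD, 99.7% confidence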;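 also: fluorescence intensity change per second fitted from 20 to 320 s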). Particulars: Recombinant KvBeta, NADPH fluorescence decrease slope, 10 min; at 10 µM; stronger effect = lower value.
The target in test [6] is Alpha-2C adrenergic receptor (Homo sapiens) (UniProt P18825). The test can be described thus: compounds altering alpha2C-coupled GIRK flux – cell-based, HEK293 alpha2C/GIRK1/2, thallium flux, primary screen (AID 624;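 active = fluorescence slope after compound addition differing from the mean of all screened samples at 99.7% confidence, in either direction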;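 also: slope of fluorescence ratio to pre-addition baseline per second over 15 to 24 s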). The note with it: thallium flux BTC fluorescence, at 10 µM, actives lie on both sides.
A short description of test [7]: blockers of RIG-like receptor reporter activation – cell-based, Sendai virus stimulus, luciferase, 10K MLSCN set, TLR/RLR signaling modifier project, primary screen (AID 602276;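 active = inhibition at or above 50% at 10 µM; inactive = inhibition below 50%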;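 also: firefly luciferase from ISG56 promoter only with Renilla not read in this screen; 0% = Sendai virus plus DMSO and 100% = medium plus DMSO without virus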). The note with it: HEK293 RL24 IRF3 luciferase reporter, at 10 µM, stronger effect = higher value. (In general: In a reporter assay the amount or activity of a reporter protein is the signal.)
Test [8] is described as follows: TLR3 IRF3 reporter activation blockers – cell-based, poly I:C stimulus, luciferase, 10K MLSCN set, primary screen (AID 602277;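 active = inhibition of the reporter signal at or above 50%; inactive = inhibition below 50%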). The note with it: HEK293-TLR3 RL24 IRF3 luciferase reporter, at 10 µM, stronger effect = higher value.

The values below come from PubChem BioAssay.

SMILES strings stand for the structures. Activity calls are given as the source filed them.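 The calls were made as follows, unless noted: active = inhibition above 20% together with a positive visual image hit; inconclusive = visual image hit but inhibition not above 20%; inactive = no visual image hit.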

Sequence of Voltage-gated potassium channel subunit beta-2 (Rattus norvegicus) (P62483 whole entry, looked up): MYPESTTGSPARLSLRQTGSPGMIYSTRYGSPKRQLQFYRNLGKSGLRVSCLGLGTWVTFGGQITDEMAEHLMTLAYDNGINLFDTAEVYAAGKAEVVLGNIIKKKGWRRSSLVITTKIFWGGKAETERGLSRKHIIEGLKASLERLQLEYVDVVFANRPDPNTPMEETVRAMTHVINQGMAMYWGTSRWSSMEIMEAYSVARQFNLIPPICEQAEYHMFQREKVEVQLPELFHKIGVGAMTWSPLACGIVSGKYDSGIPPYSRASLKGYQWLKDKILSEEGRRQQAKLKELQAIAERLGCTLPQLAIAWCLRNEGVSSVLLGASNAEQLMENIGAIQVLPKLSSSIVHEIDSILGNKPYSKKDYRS
Sequence of Alpha-2C adrenergic receptor (Homo sapiens) (P18825 whole entry, looked up): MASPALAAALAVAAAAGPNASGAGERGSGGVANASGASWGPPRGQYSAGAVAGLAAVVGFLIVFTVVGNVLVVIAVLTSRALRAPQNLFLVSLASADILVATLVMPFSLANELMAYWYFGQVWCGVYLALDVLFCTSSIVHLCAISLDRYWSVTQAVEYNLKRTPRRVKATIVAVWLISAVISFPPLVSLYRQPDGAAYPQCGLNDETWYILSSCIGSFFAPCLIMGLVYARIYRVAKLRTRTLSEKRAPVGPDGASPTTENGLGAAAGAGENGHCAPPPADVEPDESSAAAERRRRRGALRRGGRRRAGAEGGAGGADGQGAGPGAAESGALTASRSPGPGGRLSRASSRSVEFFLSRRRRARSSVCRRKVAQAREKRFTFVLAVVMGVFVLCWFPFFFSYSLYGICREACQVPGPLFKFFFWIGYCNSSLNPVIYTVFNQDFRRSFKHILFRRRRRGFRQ

The inhibition is the change of the read-out against control, counted positive when it falls. As for `CCOc1ccc(OCC)c(NC(=O)CCCN2C(=O)c3cccnc3C2=O)c1`, in test [1], the cell count was 408. The inhibition in test [1] was 5.3% (inactive); in test [3] it was 42.2% (inactive); in test [7], -17.2% (inactive); in test [8] it was -8.59% (inactive). Further, the inhibition of aggregation in test [2] was 15.7% (inactive). The results for the nuclei count in test [2] and in test [3] were 93.7% and 102%, respectively. Moreover, the fluorescence slope in test [4] was -0.583 (inactive). Besides, the NADPH fluorescence slope in test [5] is -3.8e-05 (inactive). Besides, the slope in test [6] is 0.00505 (inactive).

On to `COC(=O)C1=C(C)n2nnnc2NC1c1ccc(Cl)cc1` (stereo not drawn), for which the cell count in test [1] stood at 340. For the same molecule, the inhibition in test [1] is 3.6% (inactive); in test [3] it was -119% (inactive); in test [7] it was 2.58% (inactive); in test [8], 10.6% (inactive). Further, the inhibition of aggregation in test [2] was -8.8% (inactive). Besides, the values for the nuclei count in test [2] and in test [3] were 99.4% and 80.4%, respectively. The fluorescence slope in test [4] is -0.367 (inactive). Moreover, the NADPH fluorescence slope in test [5] was 1.8e-05 (inactive). Further, the slope in test [6] was 0.00153 (inactive).

With `COc1cccc(-c2cc(C(F)(F)F)n3ncc(C(=O)O)c3n2)c1`, in test [1], the cell count is 382. Moreover, the inhibition in test [1] is -2.6% (inactive); in test [3], -22.3% (inactive); in test [7], 11% (inactive); in test [8], 20.4% (inactive). Further, in test [2], the inhibition of aggregation is 13.4% (inactive). For the same molecule, the nuclei count in test [2] was determined as 94.7%; in test [3], 73.7%. In addition, in test [4], the fluorescence slope is -0.576 (inactive). Further, the NADPH fluorescence slope in test [5] is -5.3e-05 (inactive). For the same molecule, the slope in test [6] was 0.00328 (inactive).

For the molecule `Cc1ccc2cc(CN(Cc3ccc4c(c3)OCO4)Cc3nnnn3Cc3ccco3)c(=O)[nH]c2c1C`, the cell count in test [1] is 338. For the same molecule, the inhibition in test [1] is 0.9% (inactive); in test [3], -79.9% (inactive); in test [7], 39.3% (inactive); in test [8], 79.5% (active). In addition, the inhibition of aggregation in test [2] is 29.2% (inactive). In addition, the nuclei count in test [2] worked out at 49%; in test [3], 109%. Besides, the fluorescence slope in test [4] was -0.389 (inactive). Moreover, the NADPH fluorescence slope in test [5] was 4.5e-05 (inactive). The slope in test [6] was 0.00797 (inactive).

On to `CCC(Sc1nc(-c2ccccc2)c(C#N)c(=O)[nH]1)C(=O)Nc1cc(C)on1` (stereo not drawn), for which the cell count in test [1] was 327. The inhibition in test [1] was 2.5% (inactive); in test [3], -74.9% (inactive); in test [7], 6.22% (inactive); in test [8], 7.77% (inactive). The inhibition of aggregation in test [2] was -9.8% (inactive). Moreover, the nuclei count came out at 115% in test [2] and 127% in test [3]. Further, the fluorescence slope in test [4] was -0.357 (inactive). The NADPH fluorescence slope in test [5] is -1.8e-05 (inactive). For the same molecule, the slope in test [6] is 0.00594 (inactive).

As for `CCCCOC(=O)c1[nH]c2c(c1C)C(=O)CC(c1cc(OC)c(OC)c(OC)c1)C2` (stereo not drawn), the cell count in test [1] came out at 546. The inhibition in test [1] was -1.7% (inactive); in test [3] it was -7.4% (inactive); in test [7] it was 7.86% (inactive); in test [8], -20.9% (inactive). Also, in test [2], the inhibition of aggregation is 18.4% (inactive). In addition, the nuclei count in test [2] was 79.6%; in test [3], 104%. Besides, the fluorescence slope in test [4] was -0.57 (inactive). Further, the NADPH fluorescence slope in test [5] was -2.8e-05 (inactive). Also, the slope in test [6] is 0.00591 (inactive).

`CCOc1ccccc1-n1c(SCC(=O)NC(C)CC)nnc1-c1ccoc1C` (stereo not drawn): in test [1], the cell count was determined as 608. For the same molecule, the inhibition in test [1] is -2.4% (inactive); in test [3] it was -47.9% (inactive); in test [7], 18.6% (inactive); in test [8], 17.4% (inactive). In test [2], the inhibition of aggregation is -1.9% (inactive). The results for the nuclei count in test [2] and in test [3] were 105% and 121%, respectively. For the same molecule, the fluorescence slope in test [4] is -0.439 (inactive). The NADPH fluorescence slope in test [5] was -3.6e-05 (inactive). In addition, in test [6], the slope was 0.00423 (inactive).

Regarding `CCOC(=O)C(CC)n1nc(C)n2c(cc3sccc32)c1=O` (stereo not drawn), the cell count in test [1] worked out at 526. Besides, the inhibition in test [1] was 7.7% (inactive); in test [3], -25.8% (inactive); in test [7], 10.8% (inactive); in test [8], 19.7% (inactive). Moreover, the inhibition of aggregation in test [2] is 14.3% (inactive). Also, the nuclei count in test [2] was 110%; in test [3], 122%. Moreover, the fluorescence slope in test [4] is -0.567 (inactive). For the same molecule, the NADPH fluorescence slope in test [5] was -3.4e-05 (inactive). In addition, the slope in test [6] is 0.0065 (inactive).

As for `CCSc1nnc2c(n1)OC=Nc1ccc(Br)cc1-2`, in test [1], the cell count is 262. Also, the inhibition in test [1] is -12.8% (inactive); in test [3] it was -24.2% (inactive); in test [7] it was 15.5% (inactive); in test [8] it was 20.5% (inactive). Besides, the inhibition of aggregation in test [2] was 20.4% (inactive). The nuclei count in test [2] worked out at 62.3%; in test [3], 84.5%. The fluorescence slope in test [4] is -0.38 (inactive). For the same molecule, the NADPH fluorescence slope in test [5] was -3.3e-05 (inactive). Further, the slope in test [6] is 0.00298 (inactive).

In the case of `Cc1ccc(-c2nn(C)c(=O)c3ccccc23)cc1S(=O)(=O)NCCN1CCOCC1`, in test [1], the cell count amounted to 325. Further, the inhibition in test [1] was 5% (inactive); in test [3] it was -24.7% (inactive); in test [7] it was -17.1% (inactive); in test [8], 3.02% (inactive). Moreover, the inhibition of aggregation in test [2] is 13.3% (inactive). Further, the nuclei count worked out at 100% in test [2] and 113% in test [3]. Besides, the fluorescence slope in test [4] is -0.468 (inactive). In addition, the NADPH fluorescence slope in test [5] is 4.7e-05 (inactive). Also, the slope in test [6] was 0.00544 (inactive).

`CCCOc1ccc(NC2=CC(=O)CC(C)(C)C2)cc1`: the cell count in test [1] was determined as 342. For the same molecule, the inhibition in test [1] was 3.8% (inactive); in test [3], -89.3% (inactive); in test [7], -1.23% (inactive); in test [8] it was -12.8% (inactive). In test [2], the inhibition of aggregation was -7.1% (inactive). The nuclei count in test [2] is 119%; in test [3], 117%. For the same molecule, in test [4], the fluorescence slope is -0.405 (inactive). In addition, the NADPH fluorescence slope in test [5] was -4.9e-05 (inactive). In test [6], the slope was 0.00457 (inactive).

For the molecule `COc1ccc(C)cc1NC(=O)CCC(=O)Nc1ccc2nc(N3CCN(C)CC3)cc(C)c2c1`, the cell count in test [1] is 623. Also, the inhibition is 1.5% (inactive) in test [1], -62.6% (inactive) in test [3], -21.1% (inactive) in test [7] and -51.1% (inactive) in test [8]. In test [2], the inhibition of aggregation was -9.5% (inactive). For the same molecule, the results for the nuclei count in test [2] and in test [3] were 104% and 108%, respectively. For the same molecule, in test [4], the fluorescence slope was -0.428 (inactive). For the same molecule, the NADPH fluorescence slope in test [5] was 6e-06 (inactive). For the same molecule, the slope in test [6] was 0.00326 (inactive).

`Nc1ccc(C(=O)OCCCc2nc3ccccc3[nH]2)cc1`: the cell count in test [1] amounted to 366. In addition, the inhibition is -2.2% (inactive) in test [1], 9% (inactive) in test [3], -17.1% (inactive) in test [7] and -17.7% (inactive) in test [8]. Further, the inhibition of aggregation in test [2] is 10.5% (inactive). Further, the nuclei count amounted to 95.7% in test [2] and 92.5% in test [3]. The fluorescence slope in test [4] was -0.589 (inactive). Besides, the NADPH fluorescence slope in test [5] is -5.8e-05 (inactive). Besides, the slope in test [6] was 0.00614 (inactive).
